Source: PubChem
In the library only some 2.5% were active in any assay of this set; here they are far more common.
Rce1 inh: yeast Ras-converting enzyme inhibition | Q03530 | yeast membranes, quenched prenylated peptide cleavage fluorescence | calls only | 0.27% of 290,000 active | AID 2563;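 active = fall in fluorescence gain of 50% or more versus controls, with final raw signal at or below 3038400; inconclusive = same 50% fall but final raw signal above 3038400; inactive = fall in fluorescence gain under 50%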;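 note: plate controls were neutral control wells for no effect and wells lacking membranes for full effect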
Target sequence (Q03530 whole entry, looked up): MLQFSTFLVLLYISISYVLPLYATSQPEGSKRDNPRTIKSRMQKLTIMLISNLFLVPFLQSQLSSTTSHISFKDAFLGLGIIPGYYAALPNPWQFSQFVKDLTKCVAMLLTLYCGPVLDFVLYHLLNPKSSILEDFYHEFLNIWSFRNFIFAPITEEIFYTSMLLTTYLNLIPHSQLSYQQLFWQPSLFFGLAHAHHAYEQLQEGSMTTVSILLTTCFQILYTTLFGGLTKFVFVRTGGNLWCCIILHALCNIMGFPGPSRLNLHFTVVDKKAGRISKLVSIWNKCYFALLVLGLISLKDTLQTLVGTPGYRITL
MEKK2mut PB1 HTS: signal of MEK5 binding to mutant human MEKK2 PB1 domain; bead flow cytometry, Alexa488-MEK5 binding to MEKK2 mutant; 0.35% of 290,000 active; percent response, % at 10 µM; in the data active = percent response above about 24%, passing the limit was not always enough
UBC13 inh: blocks human UBC13 polyubiquitin chain formation | inhibition, % at 20 µM | 0.47% of 330,000 active | P61088 | TR-FRET | AID 485273; in the data active = inhibition above about 45%, passing the limit was not always enough; inconclusive = no clear call, values can overlap the other calls
Target sequence (P61088 whole entry, looked up): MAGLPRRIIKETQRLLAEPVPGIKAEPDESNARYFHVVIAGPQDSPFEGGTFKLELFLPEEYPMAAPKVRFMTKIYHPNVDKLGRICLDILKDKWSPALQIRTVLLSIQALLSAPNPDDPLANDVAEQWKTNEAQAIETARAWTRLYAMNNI
MEKK3 PB1 HTS: raises or lowers MEK5 binding to the human MEKK3 PB1 domain. binding response (% of control), % at 10 µM. AID 1529. bead-based flow cytometry, Alexa488-MEK5 binding to MEKK3; actives lie on both sides; 0 = blocked by unlabeled MEK5, 100 = vehicle. 1.4% of 290,000 active;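 active = binding response more than 3 SD above or below the average of its plate-row segment, actives on both sides; inconclusive = wells at one plate position flagged as instrument error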;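 note: Alexa488 bead fluorescence after subtracting the streptavidin-only scavenger bead signal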
MEKK2 WT-MEK5: raises or lowers MEK5 binding to wildtype human MEKK2 PB1 domain. Q9Y2U5. binding response (% of control), % at 10 µM. bead flow cytometry, Alexa488-MEK5 binding to MEKK2 WT; actives lie on both sides. 1.1% of 290,000 active; in the data active = binding response below about 67% or above about 130%; inconclusive = no clear call, values can overlap the other calls; inactive = in between
Numbers without * were called inactive; i = inactive; ? = inconclusive; nt = not tested or not shown; + = active, no number; [ ] = dose if it differs, or a comment.

SMILES	Rce1 inh	MEKK2mut PB1 HTS	UBC13 inh	MEKK3 PB1 HTS	MEKK2 WT-MEK5
CC(C)C(=O)NC(=O)COC(=O)/C=C/c1cccs1	i	3.0	-1.3	101.0	105.0
CCN(CC)CCCNc1cc(C)nc2cc(-c3cccs3)nn12	+	-11.0	8.0	109.0	93.0
CCNc1c2c3c(cccc3n(C)c1=O)C(=O)c1ccccc1-2	i	-7.0	-309.6	99.0	83.0
CN1CCN(C(c2ccc(Cl)cc2)c2cc(Cl)c3cccnc3c2O)CC1 (configuration not stated)	i	28.0*	9.0	106.0	137.0*
O=C(O)c1ccc(Oc2ccc(C(F)(F)F)cn2)cc1	i	-9.0	3.9	91.0	84.0
Cc1ccc(S(=O)(=O)NCCC(=O)Nc2ccc(C)cc2C(=O)c2ccccc2)cc1	i	-1.0	5.9	90.0	99.0
COC(=O)c1ccccc1NC(=O)C/C(C)=N/NC(=O)Cc1ccc(Cl)cc1	i	-11.0	6.3	6.0*[inhibitor]	12.0*[inhibitor]
CCOC(=O)[C@@H]1[C@H]2COc3ccc(Br)cc3[C@@H]2N2C(=O)N(c3cccc(Cl)c3)C(=O)[C@]12C	+	-6.0	2.7	100.0	94.0
CCC(C)C(=O)OCC1(c2ccc(C)cc2OC(=O)C(C)C)CO1 (configuration not stated)	nt	2.0	-5.5	95.0	93.0
Cc1ccc(/C=N/Nc2ccnc3cc(Cl)ccc23)c(C)c1	i	30.0	0.3	101.0	167.0*
COc1ccc(NC(=O)CSc2ncccc2C(=O)OC(C)C)cc1OC	i	5.0	-0.1	100.0	104.0
COC(=O)CCC(=O)OC1(C)C(=O)C=C2C=C(C3CC3)N(C3CCCCC3)C=C2C1=O (configuration not stated)	i	6.0	-62.0	98.0	106.0
COc1ccc([N+](=O)[O-])cc1CSc1ccccn1	+	4.0	4.0	104.0	104.0
CCn1nc(C)cc1C(=O)NC1CC(C)(C)Cc2c1cnn2-c1cccc(F)c1 (configuration not stated)	+	10.0	-6.0	103.0	102.0
COc1ccc(-n2c(SCCNCCO)nc3sc4c(c3c2=O)CCCC4)cc1	nt	24.0*	26.3	108.0	144.0*
COc1cccc(Nc2nc(C)nc3c2oc2ccccc23)c1	+	7.0	10.2	109.0	107.0
COc1ccc(NC(=O)CN2C(=O)NC(c3ccccc3)(c3ccccc3)C2=O)cc1OC	i	-2.0	-1.8	102.0	100.0
CC(C)(C)c1ccc(OCCNC(=S)NC(=O)c2cccnc2)cc1	i	-2.0	-0.6	99.0	102.0
COc1ccc(NC(=O)CN(C)C(=O)c2cn(-c3ccccc3)nc2-c2ccc(Cl)cc2)cc1	i	nt	-16.6	nt	nt
CCCCN(C)CCNC(=O)c1cc(-c2cccnc2)nc2ccc(S(=O)(=O)N3CCC(C)CC3)cc12	i	14.0	29.6	103.0	136.0*
CCS(=O)(=O)C(C)(CCl)C(=O)Nc1ccc(C(=O)OC)cc1 (configuration not stated)	i	-13.0	2.7	95.0	93.0
Cc1ccccc1C(=O)NNc1ccc(-c2csnn2)cc1	i	-7.0	5.2	100.0	100.0
Cc1ccc(NC(=S)NC(=O)c2ccccc2)cc1NC(=S)NC(=O)c1ccccc1	i	-11.0	nt	83.0	2.0*
Fc1cccc(-c2cc3nc(-c4ccccc4)cc(N4CCC5(CC4)OCCO5)n3n2)c1	+	-1.0	?	107.0	93.0
CC1CCN(S(=O)(=O)c2cc(C(=O)N3CCN(c4ncccn4)CC3)ccc2Br)CC1	i	1.0	7.4	104.0	103.0
SMILES	Rce1 inh	MEKK2mut PB1 HTS	UBC13 inh	MEKK3 PB1 HTS	MEKK2 WT-MEK5
Cc1cc(Cl)c2oc(C(=O)N(C)CC3CCOCC3)c(C)c2c1	i	-39.0	-4.6	31.0*[inhibitor]	43.0*[inhibitor]
CC(C)c1ccc(/C=C2\SC(=S)N(CCC(=O)NCCCn3ccnc3)C2=O)cc1	+	-5.0	-2.2	99.0	103.0
C#CC(C)(CC)NC(=O)c1cc2nc(C3CC3)cc(C(F)(F)F)n2n1 (configuration not stated)	i	-2.0	1.3	107.0	98.0
Cc1cc(C)n(C(=O)CNC(=O)/C=C/c2ccccc2)n1	i	-15.0	6.7	94.0	84.0
c1ccc(-n2nnnc2SCc2cn3cccnc3n2)cc1	+	0.0	12.0	101.0	101.0
Cc1ccc(N(CC(=O)Nc2ccccc2-c2ccccc2)S(=O)(=O)c2ccccc2)cc1	nt	1.0	-0.5	103.0	99.0
Cc1ccc(C2(COC(=O)C(C)C)CO2)c(OC(=O)C(C)C)c1 (configuration not stated)	+	3.0	-2.8	106.0	99.0
O=C(N/N=C/c1c[nH]c2ccccc12)c1cc(-c2ccc(-c3ccccc3)cc2)n[nH]1	i	-9.0	-8.8	93.0	78.0
